Reference: PubChem BioAssay (NCATS)
The source made the active and inactive calls.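 Rule for the calls: active = compounds whose dose series gives a full or clear partial fitted curve of increased nuclear translocation; inconclusive = weak partial curve or effect only at the top dose; inactive = no dose-dependent translocation response.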

Target: Glucocorticoid receptor (Homo sapiens) (UniProt P04150)
Experiment: GR-GFP Redistribution (AID 450)
Details: U2OS GR-GFP nuclear translocation, laser cytometry, 2 h; series mostly up to 20.6 µM
Potency is the fitted concentration of half-maximal effect.

Glucocorticoid receptor (Homo sapiens), sequence (P04150 whole entry, looked up): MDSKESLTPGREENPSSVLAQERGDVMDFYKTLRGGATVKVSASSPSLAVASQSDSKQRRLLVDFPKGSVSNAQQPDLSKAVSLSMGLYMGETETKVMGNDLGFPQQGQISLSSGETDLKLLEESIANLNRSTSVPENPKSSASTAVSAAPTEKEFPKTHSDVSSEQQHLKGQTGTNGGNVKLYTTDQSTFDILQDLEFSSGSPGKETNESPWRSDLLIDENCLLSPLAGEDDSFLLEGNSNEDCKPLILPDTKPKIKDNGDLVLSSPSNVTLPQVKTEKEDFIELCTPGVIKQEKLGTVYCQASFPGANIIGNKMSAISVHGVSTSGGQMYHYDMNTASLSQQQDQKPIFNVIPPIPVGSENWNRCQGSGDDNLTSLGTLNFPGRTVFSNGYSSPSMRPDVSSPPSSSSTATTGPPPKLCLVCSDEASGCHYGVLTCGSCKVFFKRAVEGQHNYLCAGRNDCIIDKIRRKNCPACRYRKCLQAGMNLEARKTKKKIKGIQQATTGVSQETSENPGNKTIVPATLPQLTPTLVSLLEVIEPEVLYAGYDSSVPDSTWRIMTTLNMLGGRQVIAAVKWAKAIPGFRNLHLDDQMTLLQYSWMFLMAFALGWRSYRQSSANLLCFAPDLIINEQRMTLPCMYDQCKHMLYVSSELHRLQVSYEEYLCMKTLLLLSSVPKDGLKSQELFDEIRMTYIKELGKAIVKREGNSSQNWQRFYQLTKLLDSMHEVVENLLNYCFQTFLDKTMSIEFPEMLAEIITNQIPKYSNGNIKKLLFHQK

Potency, inactive:
COc1cccc(OC)c1OCC(C)CNCC1CCCO1 (stereo unspecified) > 20.6 µM
CCCC(C)n1[nH]c(=O)cc1N (stereo unspecified) > 20.6 µM
CCCCCOc1ccc(Cl)cc1CN1CCOCC1 > 20.6 µM
Cc1nc2oc(C(=O)c3ccc(Br)cc3)c(N)c2c2c1COC(C)(C)C2 > 20.6 µM
Cc1nc2sc3c(NCc4ccco4)ncnc3c2c2c1COC(C)(C)C2 > 20.6 µM
CCOC(=O)N1CCN(c2ncnc3c2cnn3-c2ccc(OC)cc2)CC1 > 20.6 µM
CCCSc1nnc(NC(=O)Nc2ccccc2)s1 > 20.6 µM
COC(=O)NC(Nc1sc2c(c1C(N)=O)CCCC2)(C(=O)OC)C(F)(F)F (stereo unspecified) > 20.6 µM
N#Cc1nc(-c2cccs2)oc1NCc1ccccc1 > 20.6 µM
CCOC(=O)C1CCN(c2nc3ccccc3nc2C(C#N)C(=O)OC(C)C)CC1 (stereo unspecified) > 20.6 µM
C=CCc1c(C)c(C#N)c2nc3ccccc3n2c1N1CCN(C)CC1 > 20.6 µM
CCC1=C(C(=O)OC)C(c2cc(OC)ccc2OC)C(C#N)=C(N)O1 (stereo unspecified) > 20.6 µM
COc1ccc(C(=O)N/C(N)=N/c2nc3ccccc3o2)cc1 > 20.6 µM
COC(=O)c1sc(NC(=O)c2oc3ccccc3c2C)nc1C > 20.6 µM
COCCNc1cc(C)c(C#N)c2nc3ccccc3n12 > 20.6 µM
Cc1ccc(Cn2ncc3c(N4CCN(c5ccc(C)cc5)CC4)ncnc32)cc1 > 20.6 µM
